APEX1 inh – inhibitors of human APE1 endonuclease; P27695; recombinant APE1, TAMRA/BHQ-2 abasic DNA cleavage fluorescence; Potency, µM (series often up to 65.8 µM), usual class: inhibitors; 0.35% of 350,000 active; AID 2517; note: nearly all actives have a fitted effect of over 55% in size
Target sequence (P27695 whole entry, looked up): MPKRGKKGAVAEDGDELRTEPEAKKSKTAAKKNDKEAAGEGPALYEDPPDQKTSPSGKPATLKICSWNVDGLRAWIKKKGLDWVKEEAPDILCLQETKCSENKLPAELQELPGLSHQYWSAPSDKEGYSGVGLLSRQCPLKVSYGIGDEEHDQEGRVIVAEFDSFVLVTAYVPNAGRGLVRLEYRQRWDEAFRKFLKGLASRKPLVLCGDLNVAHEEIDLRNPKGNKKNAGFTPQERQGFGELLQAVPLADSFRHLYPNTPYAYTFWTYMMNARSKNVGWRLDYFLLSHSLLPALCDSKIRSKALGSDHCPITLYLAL
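APE1 at 0.75 nM final was preincubated with compound 15 min at room temperature, then 50 nM double-stranded THF abasic-site substrate (5'-TAMRA/3'-BHQ-2) was added. Fluorescence (ex 525/em 598 nm) was read kinetically; third-minus-first read gave activity.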
POLB inh – blocks human DNA polymerase beta activity; P06746; Pol beta primer extension/strand displacement, fluorescence kinetic; Potency, µM (titrated, usually from 114 µM), usual class: inhibitors; 1.3% of 340,000 active; AID 485314
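Values derive from four-parameter Hill fits of normalized kinetic data: reads at 0 and 10 min following addition of 50 nM substrate to 10 nM Pol beta preincubated 15 min with compound.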
Pol kappa inh – inhibitors of human DNA polymerase kappa; Q9UBT6; purified Pol kappa, fluorescent DNA synthesis assay, 10 min; Potency, µM (titrated, usually from 107 µM), actives largely listed as inhibitors; 0.53% of 400,000 active; AID 588579
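50 nM final substrate added after 15 min RT preincubation of 10 nM Pol kappa with compound; fluorescence read at 0 and 10 min.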
Pol iota inh – blocks human DNA polymerase iota activity; Q9UNA4; Pol iota fluorescent replication assay, 10 min; Potency, µM (top dose mostly 115 µM), most hits filed as inhibitors; 1% of 390,000 active; AID 588590
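Fluorescent replication assay read twice, at 0 min and 10 min after adding 50 nM (final) substrate. Enzyme (10 nM) and compounds were first incubated 15 min at room temperature; enzyme-free buffer wells were negative controls.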
POLH inh – DNA polymerase eta (human) inhibition | Q9Y253 | recombinant Pol eta, fluorescent DNA replication assay | Potency, µM (doses to about 114 µM), usual class: inhibitors | 1.2% of 390,000 active | AID 588591
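Pol eta at 10 nM preincubated with compounds 15 min at room temperature; reaction started with fluorescent substrate (50 nM final) and read kinetically at 0 and 10 min.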
GLS inhibitor – glutaminase GLS (human) inhibition; Potency, µM (titrated, usually from 45.5 µM), actives largely listed as inhibitors; O94925; GLS enzymatic activity, qHTS titration; AID 624170; 0.21% of 410,000 active
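hKGA in 45 mM KH2PO4 pH 8.2, 0.02% Tween-20 with pin-transferred compounds; 1 mM L-glutamine (stock) plus glutamate oxidase/HRP/Amplex Red coupling added. Fluorescence read initially and after 30 min at RT.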
Hits are given with their value; - = inactive; ? = inconclusive; . = not tested or not shown. Rows were chosen to be rich in hits. Some 2.4% of all compounds tested hit in one or more screens of this group. Calls come from the whole dose curve; as a rule, active = well fitted curve in the direction sought with a large enough effect; inconclusive = small, poorly fitted or top-dose-only effect, or another doubt; inactive = no such curve, though single readings can be large; an effect the other way counts as inactive or inconclusive.

SMILES | APEX1 inh | POLB inh | Pol kappa inh | Pol iota inh | POLH inh | GLS inhibitor
O=C(COC(=O)c1ccc(S(=O)(=O)N2CCCCC2)cc1)NCc1ccco1 | ? | 39.8µM | ? | ? | ? | -
O=C(CSc1ccc(-c2nc3ccccc3[nH]2)cn1)Nc1ccc2c(c1)OCCO2 | - | 18µM | - | ? | - | -
CCn1c(C)nc2cc(C(=O)N/N=C/c3ccc(O)c(O)c3O)ccc21 | - | 1.6µM | 10µM | ? | 5µM | ?
CS(=O)(=O)C1=NSC2=NC(=O)/C(=C\c3ccc(OC(=O)c4ccco4)c(Br)c3)C(=N)N21 | - | ? | - | ? | 50µM | -
O=C(Nc1ccc(-c2nc3ccccc3[nH]2)cc1)c1ccccc1NS(=O)(=O)c1ccc(F)cc1 | - | - | - | ? | 28µM | -
COC(=O)c1ccc2c(c1)C(C)(C)C(/C=C/c1ccccc1O)=[N+]2C | ? | ? | 35.5µM | 28.2µM | - | -
O=C(Nc1ccccc1)C1=C[C@H](c2ccccc2)C[C@H](OCCCCO)O1 | . | . | - | - | - | -
Nc1nc(SCC(=O)Nc2ccc(OC(F)(F)F)cc2)[nH]c(=O)c1NC(=O)c1ccc(Br)o1 | - | 39.8µM | - | - | ? | -
COc1ccc(S(=O)(=O)/C(C#N)=C/Nc2ccc(NC(C)=O)cc2)cc1 | - | - | - | - | - | -
CCOC(=O)c1cccc2c1N[C@@H](c1ccc(F)cc1)[C@H]1CC=C[C@@H]21 | . | ? | - | - | - | ?
C[N+]1=C(/C=C/Nc2ccccc2Cl)C(C)(C)c2ccccc21 | ? | - | - | - | ? | -
CC(C)Oc1ccc(C(CC(=O)NCc2ccco2)c2ccccc2)cc1 (stereo unspecified) | - | - | - | - | - | -
NS(=O)(=O)c1ccc(N/N=C/c2ccccc2C(=O)O)c([N+](=O)[O-])c1 | - | - | - | - | - | -
Cc1cc(C)nc(N/N=C/c2ccccc2OCC(=O)O)n1 | - | - | - | - | 28µM | ?
COc1ccc(N(CC(=O)NCCSCc2ccco2)S(=O)(=O)c2ccccc2)cc1 | - | - | - | - | - | -
COc1cccc(-c2nc(C(N)=O)c3c(n2)n(-c2ccc4c(c2)OCO4)c(=O)n3C)c1OC | . | - | - | - | - | -
CC1=C(SCc2ccccc2)C(=O)c2ccccc2C1=O | . | . | - | 3.2µM | 32µM | -
CCn1c2ccccc2c2cc(/C=N/NC(=O)c3ccc(O)cc3)ccc21 | - | ? | ? | ? | ? | -
CC(C)C(=O)Nc1ccc([N+](=O)[O-])cc1Br | - | - | - | - | - | -
CC1(C(=O)NCc2ccc(F)c(F)c2)Cc2c(-c3cccc(C(F)(F)F)c3)ccnc2O1 (stereo unspecified) | . | . | . | . | . | -
COCCNc1nc2c(c(=O)n(Cc3ccccc3F)c(=O)n2C)n1C | - | - | - | - | - | 16µM
Oc1cc(-c2cccnc2)cc2cccnc12 | - | . | - | ? | - | -
O=C(COC(=O)CCc1ccc(S(=O)(=O)N2CCOCC2)cc1)Nc1ccc(Cl)cn1 | - | - | - | - | - | -
Cc1cc(C)cc(NC(=O)CSc2nc3c(cnn3-c3ccc(F)cc3)c(=O)[nH]2)c1 | . | - | - | - | - | -
O=C(N/N=C/c1ccc2c(c1)OCO2)c1cc(-c2ccco2)nc2ccccc12 | - | . | ? | 3.2µM | ? | -
SMILES | APEX1 inh | POLB inh | Pol kappa inh | Pol iota inh | POLH inh | GLS inhibitor
COc1cc2nc(N(C)C)nc(NC3CCN(C)CC3)c2cc1OC | . | . | ? | 25.1µM | . | .
CCc1ccc(S(=O)(=O)NCc2cccn2Cc2cccc(C)c2)cc1 | . | ? | - | - | - | -
Cn1nc(C(=O)NNC(=O)C2CSC3(C)CCC(=O)N23)c2ccccc2c1=O (stereo unspecified) | - | . | - | - | - | -
COc1ccc(CNc2ncnc3c2[nH]c2cc(OC)c(OC)cc23)cc1 | - | 6.3µM | - | ? | ? | -
Cc1cccc(NC(=O)CSc2nnc(-c3ccco3)c(-c3ccco3)n2)c1 | ? | 25µM | 79µM | ? | 40µM | -
O=C(O)c1ccc(N=NNc2cccc([N+](=O)[O-])c2)cc1 | - | - | - | - | - | -
COc1cc(-c2nc3ccccn3c2/N=C/c2cc(OC)c(O)cc2Cl)ccc1O | ? | 25.1µM | ? | ? | ? | -
O=C(C(=Cc1ccccc1)c1ccccc1)c1ccccc1 | . | . | . | . | . | -
O=C(COC(=O)c1ccc(S(=O)(=O)NCc2ccco2)cc1)NCCC1=CCCCC1 | ? | 44.7µM | ? | ? | ? | -
CCCCN(CC)CCCNC(=O)c1cn(CC)c2ccc(S(=O)(=O)N3CCOCC3)cc2c1=O | . | - | - | - | - | -
COC(=O)CCC(=O)OC1(C)C(=O)C=C2C=C3CCCN3C=C2C1=O (stereo unspecified) | ? | - | ? | ? | 50µM | -
OC[C@@H]1OC(O)[C@@H](O)[C@H](O)[C@H]1O (stereo partly specified) | - | . | - | . | . | .
C=CCn1c(SCC(=O)N2CC(=O)Nc3ccccc32)nc2scc(-c3cccs3)c2c1=O | - | - | - | ? | - | -
C#CCOCCOCCOCCNc1nc(N2CCN(C(=O)[C@H](CCCCN)n3cc([C@@H](N)CC(N)=O)nn3)CC2)nc(N2CCN(C(=O)[C@H](CCCCN)n3cc([C@@H](N)CC(N)=O)nn3)CC2)n1 | - | . | - | ? | - | -
NC(=O)c1ccc(N2CCN(c3ccc(O)cc3)CC2)c([N+](=O)[O-])c1 | ? | - | - | ? | - | 12.6µM
Cc1c(N=Cc2cc3c(cc2[N+](=O)[O-])OCO3)cccc1[N+](=O)[O-] | . | . | 45µM | 7.9µM | ? | -
O=C1C(Cl)=C(Nc2ccc3cn[nH]c3c2)C(=O)c2ccccc21 | - | ? | - | ? | 50.1µM | -
Cc1nnc(N/N=C/c2ccc(-c3ccccc3F)o2)n1N | - | ? | - | 3.55µM | - | -
CCc1ccc(C(=O)c2cn(CC(=O)NC3CCCCC3)c3nc(C)ccc3c2=O)cc1 | . | - | - | - | - | -
COc1ccc(/C=N/NC(=O)c2ccn[nH]2)cc1COc1ccc(Cl)cc1Cl | - | - | - | - | - | -
O=C(COc1ccccc1Cl)c1ccc[nH]1 | ? | 11µM | - | ? | - | -
COc1ccccc1/C=c1/[nH]c(=O)/c(=C\c2ccccc2OC)[nH]c1=O | . | . | - | - | . | .
COc1ccc(CCNC(=O)Cn2c(=O)n(-c3ccc(OC)c(OC)c3)c(=O)c3ccccc32)cc1OC | . | - | 79µM | ? | - | -
CCOc1ccc(Nc2nc(C)c(NC(=O)c3cccc(F)c3)c(Nc3ccc(OCC)cc3)n2)cc1 | . | - | - | ? | - | -
O=c1[nH]c2ccc(S(=O)(=O)N3CCN(c4ccccc4)CC3)cc2[nH]c1=O | - | 44.7µM | ? | 39.8µM | 79.4µM | -

Screens deposited in PubChem BioAssay by National Center for Advancing Translational Sciences (NCATS).
